Results from PubChem BioAssay (Tox21).
Where “and” joins values, the source holds several entries; their conditions need not be identical. Equal values may be shown once. Results filed as inconclusive are left out. Some compounds were tested as several samples or in several runs, with calls that do not always agree. Calls of active or inactive are those of the source. Unless noted, the call rests on the fitted dose curve.

What was measured:
[1] = Nuclear factor erythroid 2-related factor 2/antioxidant responsive element (Nrf2/ARE) small molecule agonists: luciferase reporter gene qHTS assay in human keratinocytes (AID 1919969); further: nearly all actives have a fitted effect of over 35% in size; further: potency means the concentration at half of the fitted maximal effect
[2] = molecular target: KiSS-1 receptor (Homo sapiens) (UniProt Q969F8); test: Human kisspeptin (KISS1R) small molecule agonists, calcium flux assay in KISS1R-HEK293 cells (AID 1920064; active means well fitted activation curve with a large enough effect in the repeat runs)
How it was run: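 HEK293 cells stably expressing human KISS1R were plated 18 h at 37 °C, loaded with calcium dye for 1 h at 37 °C, then given compound by pin tool. Fluorescence (Ex/Em 480/540) was read kinetically for 3 min.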

[3] = G protein-coupled receptor (GPCR) small molecule agonists, calcium flux assay: HEK293 wild type cell line counter screen (AID 1920065); further: potency means the concentration at half of the fitted maximal effect
How it was run: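 Cells were plated and cultured 18 h at 37 C/5% CO2, then loaded with calcium dye for 1 h at 37 C. Compounds in DMSO were pin-transferred in agonist mode, and fluorescence (Ex/Em 480/540) was read kinetically for 3 min at 1 s intervals.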

[4] = p53 small molecule agonists, cell-based qHTS assay with rat liver microsomes (AID 1963578)
How it was run: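 p53RE-bla cells, 4,000/well, pre-incubated 5 h, then given compounds plus rat liver microsomes (0.5 mg/mL final) and NADPH (0.5 mg/mL final). Incubation 16 h at 37 C; beta-lactamase reporter read by LiveBLAzer fluorescence after 2 h at room temperature.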

[5] = p53 small molecule agonists, cell-based qHTS assay with human liver microsomes: qHTS cell viability counter screen (AID 1963579); further: nearly all actives have a fitted effect of over 45% in size
How it was run: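 p53RE-bla cells, 4,000/well, dosed 5 hours after plating, with human liver microsomes (0.5 mg/mL final) plus NADPH (0.5 mg/mL final), 16 hours at 37 C. Viability read as CellTiter-Glo luminescence after 30 min at room temperature.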

[6] = p53 small molecule agonists, cell-based qHTS assay with rat liver microsomes: qHTS cell viability counter screen (AID 1963580); further: nearly all actives have a fitted effect of over 45% in size
How it was run: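 In HCT-116 cells carrying a p53 response element-bla reporter, compounds were metabolically activated in situ by rat liver microsomes with NADPH over 16 h. Cell ATP content then served as the cytotoxicity measure.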

[7] = p53 small molecule agonists, cell-based qHTS assay: qHTS cell viability counter screen (AID 1963581); further: nearly all actives have a fitted effect of over 45% in size
How it was run: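 p53RE-bla HCT-116 cells were exposed to compounds for 16 h at 37 C; after the beta-lactamase FRET read in the same wells, CellTiter-Glo was added and luminescence (intracellular ATP) read after 30 min at room temperature.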

[8] = p53 small molecule agonists, cell-based qHTS assay (AID 1963582; active means well fitted activation curve with a large enough effect in the signal ratio in the repeat runs, not every such curve was filed as active; the % refers to the signal ratio)
How it was run: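 p53RE-bla beta-lactamase reporter cells rested 5 h at 37 C/5% CO2, then received compounds in DMSO by pin transfer and were incubated 16 h at 37 C. LiveBLAzer B/G FRET substrate was loaded for 2 h at room temperature before fluorescence reading.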

[9] = molecular target: Muscarinic acetylcholine receptor M1 (Homo sapiens) (UniProt P11229); test: Cholinergic receptor muscarinic 1 (CHRM1) small molecule antagonists, cell-based qHTS assay (AID 1963588); further: nearly all actives have a fitted effect of over 40% in size; further: potency means the concentration at half of the fitted maximal effect
How it was run: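 CHRM1-CHO calcium-flux assay, antagonist mode. Cells were seeded 18 h, dye-loaded 1 h at 37 C and given compound for 5 min at RT, then acetylcholine was added at 50nM. FDSS fluorescence was read 3 min; 15 concentrations, three runs.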

[10] = molecular target: Muscarinic acetylcholine receptor M1 (Homo sapiens) (UniProt P11229); test: Cholinergic receptor muscarinic 1 (CHRM1) small molecule agonists, cell-based qHTS assay (AID 1963589); further: nearly all actives have a fitted effect of over 35% in size; further: potency means the concentration at half of the fitted maximal effect
How it was run: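 CHO cells stably expressing human CHRM1, seeded 18 h at 37 C/5% CO2, dye-loaded 1 h at 37 C, then given compound in agonist mode; intracellular calcium fluorescence read kinetically at 1 s intervals. Fifteen concentrations, three independent runs.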

[11] = cAMP Responsive Elements (CRE) small molecule agonists, cell-based qHTS assay (AID 1963590)
How it was run: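 CRE-bla HEK 293T cells in DMEM with 10% dialyzed FBS, NEAA, pyruvate and 25 mM HEPES were plated 18 h at 37 C/5% CO2, then exposed to compounds in DMSO for 3 h before LiveBLAzer B/G FRET substrate addition.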

[12] = cAMP Responsive Elements (CRE) small molecule antagonists, cell-based qHTS assay (AID 1963591; active means well fitted inhibition curve with a large enough effect in the signal ratio in the repeat runs, not every such curve was filed as active; the % refers to the signal ratio)
How it was run: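 CRE-bla HEK293T cells were plated 18 h at 37 °C/5% CO2, pinned with compound in DMSO, then stimulated with NKH477 at 0.25 uM final for 3 h. LiveBLAzer B/G FRET substrate was added and plates incubated 2 h at room temperature.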

[13] = molecular target: Beta-2 adrenergic receptor (Homo sapiens) (UniProt P07550); test: Adrenergic beta2 receptor (ADRB2) small molecule antagonists, cell-based qHTS assay (AID 1963592); further: series mostly up to about 92 µM; nearly all actives have a fitted effect of over 50% in size
How it was run: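 Cells (CHO, stable ADRB2 overexpression) incubated 18-20hr at 37C; compounds added from DMSO; agonist mix (1nM isoproterenol, 100uM IBMX, 25uM Ro-20-1724) added; 0.5hr RT; d2-cAMP and anti-cAMP-cryptate added; 1hr RT; 665/615 nm read.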

[14] = molecular target: D(2) dopamine receptor (Homo sapiens) (UniProt P14416); test: Dopamine D2 receptor (DRD2) small molecule agonists, cell-based qHTS assay (AID 1963594); further: nearly all actives have a fitted effect of over 35% in size
How it was run: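 HEK293 cells stably expressing DRD2 were cultured 24 h at 37 C, then given Ro20-1724 (0.1 mM final) and compounds for 10 min at room temperature. NKH477 (200nM) was then added for 30 min. cAMP was read by HTRF.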

[15] = molecular target: D(2) dopamine receptor (Homo sapiens) (UniProt P14416); test: Dopamine D2 receptor (DRD2) small molecule antagonists, cell-based qHTS assay (AID 1963595; active means well fitted inhibition curve with a large enough effect in the signal ratio in the repeat runs, with a control signal flat; the % refers to the signal ratio)
How it was run: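 In this cell-based antagonist screen, compounds act for 10 min at room temperature before a 30 min challenge with 12 nM quinpirole and 200 nM NKH477. cAMP is quantified by HTRF competition in DRD2-HEK293 cells containing 0.1 mM Ro20-1724.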

[16] = molecular target: Gonadotropin-releasing hormone receptor (Homo sapiens) (UniProt P30968); test: Human gonadotropin-releasing hormone receptor (GnRHR) small molecule agonists, calcium flux assay in GnRHR-HEK293 cells (AID 1920063); further: nearly all actives have a fitted effect of over 35% in size; further: potency means the concentration at half of the fitted maximal effect
How it was run: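 HEK293 cells stably expressing human GnRHR were plated 18 h at 37 °C, loaded with calcium dye 1 h at 37 °C, then given compound in agonist mode; fluorescence (Ex/Em 480/540) read kinetically for 3 min at 1 s intervals.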

[17] = p53 small molecule agonists, cell-based qHTS assay with human liver microsomes (AID 1963577)
How it was run: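 p53RE-bla cells, 4,000/well, compound added after 5 h, with human liver microsomes 0.5 mg/mL and NADPH 0.5 mg/mL final; 16 h at 37 C, then LiveBLAzer 2 h RT, fluorescence.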

[18] = molecular target: 5-hydroxytryptamine receptor 2A (Homo sapiens) (UniProt P28223); test: 5-hydroxytryptamine receptor 2A (HTR2A) small molecule antagonists, cell-based qHTS assay (AID 1963586); further: nearly all actives have a fitted effect of over 45% in size; further: potency means the concentration at half of the fitted maximal effect
How it was run: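 Antagonist-mode intracellular calcium assay: DOI (4 nM) added after 5 min compound pre-incubation at room temperature to dye-loaded HTR2A-CHO cells. Fluorescence followed for 3 min, sampled every second.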

[19] = molecular target: Beta-2 adrenergic receptor (Homo sapiens) (UniProt P07550); test: Adrenergic beta2 receptor (ADRB2) small molecule agonists, cell-based qHTS assay (AID 1963593);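 further: CHO cells stably overexpressing human ADRB2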
How it was run: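 CHO cells stably over-expressing ADRB2 were plated overnight at 37C, then dosed with compounds plus a stimulation mix containing 100uM IBMX and 25uM Ro-20-1724 for 0.5hr at room temperature. cAMP was measured by HTRF competition, 1hr.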

[20] = molecular target: 5-hydroxytryptamine receptor 2A (Homo sapiens) (UniProt P28223); test: 5-hydroxytryptamine receptor 2A (HTR2A) small molecule agonists, cell-based qHTS assay (AID 1963587); further: nearly all actives have a fitted effect of over 30% in size; further: potency means the concentration at half of the fitted maximal effect
How it was run: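 HTR2A-CHO cells, plated 18 h at 37 C/5% CO2, dye-loaded 1 h at 37 C; compounds in DMSO added by pin tool (agonist mode). Intracellular calcium flux read as kinetic fluorescence on FDSS over 2 min at 1 s intervals.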

Measured: Potency

Sequence of Gonadotropin-releasing hormone receptor (Homo sapiens) (P30968 whole entry, looked up): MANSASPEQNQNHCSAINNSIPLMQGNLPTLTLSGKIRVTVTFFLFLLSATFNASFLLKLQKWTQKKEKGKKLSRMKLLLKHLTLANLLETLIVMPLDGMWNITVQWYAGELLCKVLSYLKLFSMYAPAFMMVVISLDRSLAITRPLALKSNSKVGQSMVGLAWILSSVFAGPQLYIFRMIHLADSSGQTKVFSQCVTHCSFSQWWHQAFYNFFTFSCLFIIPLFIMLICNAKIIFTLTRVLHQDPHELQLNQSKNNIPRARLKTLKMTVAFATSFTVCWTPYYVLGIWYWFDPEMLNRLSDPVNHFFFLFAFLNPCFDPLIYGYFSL
Sequence of 5-hydroxytryptamine receptor 2A (Homo sapiens) (P28223 whole entry, looked up): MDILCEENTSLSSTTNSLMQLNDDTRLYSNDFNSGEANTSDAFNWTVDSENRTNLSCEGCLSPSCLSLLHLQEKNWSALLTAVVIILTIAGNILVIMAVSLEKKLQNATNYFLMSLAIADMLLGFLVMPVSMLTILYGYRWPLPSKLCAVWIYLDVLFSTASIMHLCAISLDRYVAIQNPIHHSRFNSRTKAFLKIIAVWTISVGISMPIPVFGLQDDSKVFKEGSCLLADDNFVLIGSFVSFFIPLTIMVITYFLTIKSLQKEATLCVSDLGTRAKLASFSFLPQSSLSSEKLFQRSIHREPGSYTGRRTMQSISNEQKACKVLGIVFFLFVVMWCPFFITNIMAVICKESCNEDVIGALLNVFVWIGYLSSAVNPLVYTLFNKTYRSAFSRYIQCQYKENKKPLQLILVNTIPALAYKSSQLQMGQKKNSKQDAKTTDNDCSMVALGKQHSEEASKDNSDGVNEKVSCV
Sequence of Beta-2 adrenergic receptor (Homo sapiens) (P07550 whole entry, looked up): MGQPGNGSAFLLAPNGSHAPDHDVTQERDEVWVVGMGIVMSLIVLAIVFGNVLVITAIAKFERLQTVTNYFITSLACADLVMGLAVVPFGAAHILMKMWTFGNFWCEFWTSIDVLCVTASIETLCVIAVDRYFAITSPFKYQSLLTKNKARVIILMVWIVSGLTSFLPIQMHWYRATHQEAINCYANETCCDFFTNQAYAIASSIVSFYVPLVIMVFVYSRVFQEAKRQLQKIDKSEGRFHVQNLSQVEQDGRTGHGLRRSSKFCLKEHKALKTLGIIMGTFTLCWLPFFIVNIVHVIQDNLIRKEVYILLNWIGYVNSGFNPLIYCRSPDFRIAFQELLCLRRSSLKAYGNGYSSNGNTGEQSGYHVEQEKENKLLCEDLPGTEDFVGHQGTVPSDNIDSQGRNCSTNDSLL
Sequence of KiSS-1 receptor (Homo sapiens) (Q969F8 whole entry, looked up): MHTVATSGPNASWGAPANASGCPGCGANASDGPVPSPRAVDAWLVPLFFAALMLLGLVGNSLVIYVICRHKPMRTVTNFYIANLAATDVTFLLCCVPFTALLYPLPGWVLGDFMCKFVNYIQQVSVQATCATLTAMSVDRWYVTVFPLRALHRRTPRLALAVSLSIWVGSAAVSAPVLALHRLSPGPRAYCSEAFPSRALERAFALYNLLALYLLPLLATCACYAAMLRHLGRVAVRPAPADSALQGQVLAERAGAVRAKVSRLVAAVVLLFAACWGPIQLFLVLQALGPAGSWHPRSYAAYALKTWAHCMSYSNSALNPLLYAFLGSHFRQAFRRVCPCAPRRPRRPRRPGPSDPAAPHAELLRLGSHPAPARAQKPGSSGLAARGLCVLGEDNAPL
Sequence of D(2) dopamine receptor (Homo sapiens) (P14416 whole entry, looked up): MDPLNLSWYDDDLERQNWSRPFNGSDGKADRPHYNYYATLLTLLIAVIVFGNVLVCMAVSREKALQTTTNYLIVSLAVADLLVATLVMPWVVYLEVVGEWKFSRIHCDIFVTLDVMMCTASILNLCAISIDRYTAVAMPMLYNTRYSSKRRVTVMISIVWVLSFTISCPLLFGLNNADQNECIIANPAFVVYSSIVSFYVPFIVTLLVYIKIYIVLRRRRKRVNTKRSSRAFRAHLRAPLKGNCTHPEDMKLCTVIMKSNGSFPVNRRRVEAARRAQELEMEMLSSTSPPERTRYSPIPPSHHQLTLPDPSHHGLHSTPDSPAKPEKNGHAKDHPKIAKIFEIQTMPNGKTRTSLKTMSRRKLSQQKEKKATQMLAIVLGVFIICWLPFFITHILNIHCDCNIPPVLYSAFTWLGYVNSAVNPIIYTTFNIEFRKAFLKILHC
Sequence of Muscarinic acetylcholine receptor M1 (Homo sapiens) (P11229 whole entry, looked up): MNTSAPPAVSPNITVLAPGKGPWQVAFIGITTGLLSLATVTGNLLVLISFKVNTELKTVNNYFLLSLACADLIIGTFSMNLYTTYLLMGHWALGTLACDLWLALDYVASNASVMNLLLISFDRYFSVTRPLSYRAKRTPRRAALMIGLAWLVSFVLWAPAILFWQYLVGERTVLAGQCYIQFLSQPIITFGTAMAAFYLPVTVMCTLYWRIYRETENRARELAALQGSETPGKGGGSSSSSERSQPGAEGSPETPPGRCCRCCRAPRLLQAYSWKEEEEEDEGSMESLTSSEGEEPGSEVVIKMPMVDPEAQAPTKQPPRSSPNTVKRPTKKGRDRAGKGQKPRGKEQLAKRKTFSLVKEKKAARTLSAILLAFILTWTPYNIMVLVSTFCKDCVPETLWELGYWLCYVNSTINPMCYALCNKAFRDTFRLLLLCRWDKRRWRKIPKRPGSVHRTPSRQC

CCN(CC)CCOC(=O)C(C)(c1ccccc1)c1ccccc1
active: [9] 13 nM
not listed: [16] | [17] | [18] | [19] | [20]
inactive: all other assays above

CSCCCN=C=S
active: [1] 61.1 µM
not listed: [2] | [6] | [20]
inactive: all other assays above

ClP(Cl)(Cl)(Cl)Cl
not listed: [6] | [15] | [16]
inactive: all other assays above

BrC(Br)C(Br)(Br)Br
active: [20] 55.3 µM
not listed: [8] | [11] | [12] | [14] | [16] | [19]
inactive: all other assays above

CCCN(CCC)C(=O)Cc1c(-c2ccc(Cl)cc2)nc2ccc(Cl)cn12
inactive: [1] | [16] | [2] | [17] | [6] | [7] | [8] | [20] | [10] | [13] | [14]

Cc1cc(C(C)(C)c2cc(C)c(O)c(C)c2)cc(C)c1O
inactive: [1] | [2] | [3] | [9] | [14]
active: [16] 33.5 µM | [20] 23.7 µM

Clc1cc(Cl)c(-c2cc(Cl)c(Cl)cc2Cl)cc1Cl
not listed: [3] | [19]
inactive: all other assays above

C=CC(=O)OCCN(C)C
not listed: [16] | [18] | [19]
inactive: all other assays above

NC(=O)C(Cl)Cl
not listed: [16] | [18] | [19]
inactive: all other assays above

Cc1c(COC(=O)[C@@H]2[C@H](/C=C(\Cl)C(F)(F)F)C2(C)C)cccc1-c1ccccc1
active: [1] 53.2 µM and 27.2 µM
38 µM (active) and inactive: [20]
not listed: [3] | [7] | [8] | [9]
inactive: all other assays above

CC1(C)CC/C(=C/c2ccc(Cl)cc2)C1(O)Cn1cncn1 (stereo not drawn)
active: [1] 43 µM
inactive: [16] | [2] | [17] | [5] | [6] | [9] | [10] | [15]

CN1C(=O)[C@@H](NC(=O)c2cc3ccccc3[nH]2)N=C(c2ccccc2)c2ccccc21
not listed: [7] | [8] | [13] | [16] | [19]
inactive: all other assays above

CCCN(CCC)c1c([N+](=O)[O-])cc(C(F)(F)F)cc1[N+](=O)[O-]
active: [1] 19.3 µM and 61.1 µM
not listed: [4] | [5] | [8] | [17]
inactive: all other assays above

NS(=O)(=O)C(F)(F)C(F)(F)C(F)(F)C(F)(F)C(F)(F)C(F)(F)C(F)(F)C(F)(F)F
active: [1] 68.6 µM | [10] 0.0022 µM
not listed: [2] | [8] | [11] | [14]
inactive: all other assays above

O=S(=O)(c1ccc(Cl)cc1)c1ccc(Cl)cc1
inactive: [1] | [2] | [3] | [4] | [5] | [10] | [11] | [13] | [14]
active: [18] 10.7 µM

Nc1nc(N)c(N)c(N)n1
active: [3] 39.1 µM | [20] 43.9 µM | [10] 55.2 µM
not listed: [2] | [12] | [14] | [15] | [16] | [19]
inactive: all other assays above

N#CN
not listed: [1] | [4] | [8] | [13] | [14] | [17]
inactive: all other assays above
